Experimental data reported in PubChem BioAssay (EPA / NIEHS).
Where “and” joins values, the source holds several entries; their conditions need not be identical. Identical values can stand only once. More than one record can exist for a structure, and the calls need not agree. Calls of active or inactive are those of the source. The calls were made as follows: active = hit-call score of the fitted dose curve at least 0.9, where 1 is the maximum; inactive = score below 0.9.

The compounds below were run on E-selectin (Homo sapiens) (UniProt P16581) (assay: BSK_IMphg_ESelectin: BioMAP Diversity Plus: IMphg Assay for Eselectin Biomarker Activity (AID 2284291)). Conditions: primary human endothelial cells with macrophages.
Procedure: BSK_IMphg is a cell-based, multiplexed-readout assay that uses venular endothelial cells and macrophages, a human vascular primary cell, with measurements taken at 24 hours after chemical dosing in a microplate: 96-well plate.BSK_IMphg_ESelectin is an assay component measured in the BSK_IMphg assay. It measures E-selectin antibody related to regulation of gene expression using ELISA technology.Data from the assay component BSK_IMphg_ESelectin was analyzed at the endpoint, BSK_IMphg_ESelectin, in the positive analysis fitting direction relative to DMSO as the negative control and baseline of activity. Using a type of binding reporter, gain or loss-of-signal activity can be used to understand protein changes. To generalize the intended target to other relatable targets, this assay endpoint is annotated to the 'cell adhesion molecules' intended target family, where the subfamily is 'selectins'.
The levels of cell surface (or secreted, indicated by the prefix "s") biomarker endpoints were measured by ELISA. Overt cytotoxicity to cells in confluent adherent cultures (all systems other than the BT system) was assessed by measuring total protein levels using sulforhodamine B (SRB) staining in parallel cultures at the time of biomarker measurements, indicated as SRB endpoints. For proliferation assays for adherent cell types, individual cell types are cultured at sub-confluence and relative cell numbers quantified by SRB staining at time points optimized for each system (48 h: 3C and CASM3C systems; 72 h: BT and HDF3CGF systems; 96 h: SAg system). SRB was performed by staining cells with 0.1% SRB after fixation with 10% TCA and reading wells at 560 nm.Viability and proliferation of PBMC (T cells) was quantified by Alamar Blue reduction for the SAg and BT systems. For PBMC viability (referred to as PBMC Cytotoxicity within the assay endpoint names), cells were plated (75,000/well in a 96-well plate) and then chemical samples added for 1 h before addition of activators, SEB and TSST-1 (20 ng/mL final concentration each). Cells were incubated for 90 h. Then, Alamar Blue (20 uL/well) (Invitrogen, Cat DAL1100) was added for 6 h, and the plates were read with a fluorescence microplate reader at 546/580 nm (excitation/emission). For PBMC proliferation, cells were plated and activated as above but incubated for only 16 h prior to addition of Alamar Blue. Plates were read after 6 h.

E-selectin (Homo sapiens), sequence (P16581 whole entry, looked up): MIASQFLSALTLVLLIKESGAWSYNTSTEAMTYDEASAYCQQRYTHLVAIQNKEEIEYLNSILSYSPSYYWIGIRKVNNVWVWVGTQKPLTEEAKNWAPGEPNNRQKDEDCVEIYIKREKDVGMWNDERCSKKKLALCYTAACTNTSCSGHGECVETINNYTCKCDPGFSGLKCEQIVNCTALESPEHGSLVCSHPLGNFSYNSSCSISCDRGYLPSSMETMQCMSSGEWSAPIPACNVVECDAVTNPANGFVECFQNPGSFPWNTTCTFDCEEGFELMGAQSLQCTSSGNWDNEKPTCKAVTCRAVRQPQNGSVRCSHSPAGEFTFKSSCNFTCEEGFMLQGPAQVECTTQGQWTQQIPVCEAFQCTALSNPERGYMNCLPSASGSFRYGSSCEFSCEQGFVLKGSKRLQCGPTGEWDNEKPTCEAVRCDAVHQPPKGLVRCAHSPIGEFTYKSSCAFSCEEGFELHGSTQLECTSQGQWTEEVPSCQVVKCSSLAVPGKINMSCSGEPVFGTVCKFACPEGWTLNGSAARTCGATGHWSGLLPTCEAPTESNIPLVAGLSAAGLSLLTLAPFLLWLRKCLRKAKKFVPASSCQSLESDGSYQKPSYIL

Row | Structure (SMILES) | AC50 | outcome
1 | CNS(=O)(=O)C(F)(F)C(F)(F)C(F)(F)C(F)(F)C(F)(F)C(F)(F)C(F)(F)C(F)(F)F | 5.55 µM (active) and 8.07 µM (active) | 
2 | O=C(F)C1(F)C(F)(F)C(F)(F)C(F)(F)C(F)(F)C1(F)F |  | inactive
3 | C=CC(=O)OCCC(F)(F)C(F)(F)C(F)(F)C(F)(F)F |  | inactive
4 | O=C(O)C(F)(F)OC(F)(F)C(F)(F)OC(F)(F)C(F)(F)OC(F)(F)F |  | inactive
5 | OC(O)C(F)(F)C(F)(F)F |  | inactive
6 | O=C(O)C(F)(F)C(F)(F)C(F)(F)OC(F)(F)F |  | inactive
7 | O=S(=O)(O)CCC(F)(F)C(F)(F)C(F)(F)C(F)(F)F |  | inactive
8 | C=C(C)C(=O)OCC(F)(F)C(F)(F)C(F)(F)C(F)F |  | inactive
9 | O=C(O)C(F)(F)C(F)(F)C(F)(F)C(F)(F)C(F)(F)C(F)(F)C(F)F |  | inactive
10 | FC(F)(F)C(F)(F)C(F)(F)C(F)(F)C(F)(F)C(F)(F)CC[Si](Cl)(Cl)Cl |  | inactive
11 | O=C(O)CCC(F)(F)C(F)(F)C(F)(F)C(F)(F)C(F)(F)C(F)(F)C(F)(F)F | 2.27 µM (active) and 1.87 µM (active) | 
12 | CO[Si](C)(CCC(F)(F)C(F)(F)C(F)(F)C(F)(F)C(F)(F)C(F)(F)F)OC |  | inactive
13 | O=S(=O)(O)CCC(F)(F)C(F)(F)C(F)(F)C(F)(F)C(F)(F)C(F)(F)C(F)(F)C(F)(F)F | 21.3 µM (active) | inactive
14 | C[Si](Cl)(Cl)CCC(F)(F)C(F)(F)C(F)(F)C(F)(F)C(F)(F)C(F)(F)F |  | inactive
15 | O=C(O)CCC(F)(F)C(F)(F)C(F)(F)F |  | inactive
16 | OCC(O)CC(F)(F)C(F)(F)C(F)(F)C(F)(F)C(F)(F)C(F)(F)C(F)(F)C(F)(F)F (stereo not given) |  | inactive
17 | NC(=O)C(F)(F)C(F)(F)C(F)(F)F |  | inactive
18 | OCC(F)(F)C(F)(F)C(F)(F)C(F)(F)C(F)(F)C(F)(F)CO |  | inactive
19 | C=CC(=O)OCC(F)(F)C(F)(F)C(F)(F)COC(=O)C=C | 40 µM (active) and 33.5 µM (active) | 
20 | O=C(Cl)C(F)(F)C(F)(F)C(F)(F)C(F)(F)C(F)(F)C(F)(F)F |  | inactive

Row | Structure (SMILES) | AC50 | outcome
21 | OCC(F)(F)C(F)(F)C(F)(F)C(F)(F)C(F)(F)C(F)(F)C(F)(F)C(F)(F)CO | 51.5 µM (active) and 36.1 µM (active) | 
22 | OCC(O)CC(F)(F)C(F)(F)C(F)(F)C(F)(F)F (stereo not given) |  | inactive
23 | C=CC(=O)OCC(F)(F)C(F)(F)C(F)(F)C(F)(F)C(F)(F)C(F)(F)C(F)(F)C(F)F |  | inactive
24 | O=C(O)C(F)(F)C(F)(F)C(F)(F)C(=O)O |  | inactive
25 | NC(=O)C(F)(F)C(F)(F)C(F)(F)C(F)F |  | inactive
26 | O=S(=O)(OCC(F)(F)F)C(F)(F)C(F)(F)C(F)(F)C(F)(F)F |  | inactive
27 | O=C(Cl)C(F)(F)C(F)(F)C(F)(F)C(F)(F)C(F)(F)C(F)(F)C(F)(F)F |  | inactive
28 | CCN(CCO)S(=O)(=O)C(F)(F)C(F)(F)C(F)(F)C(F)(F)C(F)(F)C(F)(F)C(F)(F)C(F)(F)F | 5.54 µM (active) and 6.2 µM (active) | 
29 | NC(=O)C(F)(F)C(F)(F)C(F)(F)C(F)(F)C(N)=O |  | inactive
30 | FC(F)(F)C(F)(F)C(F)(F)CC1CO1 (stereo not given) |  | inactive
31 | FC(F)(F)C(F)(F)C(F)(F)C(F)(F)C(F)(F)C(F)(F)C(F)(F)CCI |  | inactive
32 | NCC(F)(F)C(F)(F)C(F)(F)C(F)(F)C(F)(F)C(F)(F)F |  | inactive
33 | NS(=O)(=O)C(F)(F)C(F)(F)C(F)(F)C(F)(F)C(F)(F)C(F)(F)F | 30 µM (active) and 21.3 µM (active) | 
34 | O=S(=O)(Cl)C(F)(F)C(F)(F)C(F)(F)C(F)(F)C(F)(F)C(F)(F)C(F)(F)C(F)(F)F |  | inactive
35 | NC(O)(C(F)(F)F)C(F)(F)F |  | inactive
36 | OCC(F)(F)C(F)(F)C(F)(F)CO |  | inactive
37 | CCOC(=O)CC(=O)C(F)(F)C(F)(F)F |  | inactive
38 | OCCCCC(F)(F)C(F)(F)C(F)(F)C(F)(F)F |  | inactive
39 | COC(F)(C(F)F)C(F)(F)F (stereo not given) |  | inactive
